# In PubChem BioAssay:
# The source made the active and inactive calls. Unless noted, how the calls were made is not given here.
# Experiments:
# [1] = resazurin metabolic signal in HepG2 cells – cell-based, resazurin fluorescence, 24 h, PK04 Diversity Set, profiling panel (AID 1172); settings: HepG2 viability, higher = more signal
# [2] = budding yeast growth changes without added modifier – OD600, strain BY4716, 24 h, basal condition, primary screen (AID 1173); settings: S. cerevisiae BY4716 growth, OD600, 24 h; higher = more signal, called active from +8 up or from −8 down
# [3] = viability profiling in MM1S myeloma cells – cell-based, resazurin fluorescence, basal, 24 h, PK04 Diversity Set, profiling panel (AID 1174); settings: higher = more signal, called active from +8 up or from −8 down;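 further: MM1S multiple myeloma cell line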
# [4] = biological target: Dihydroorotate dehydrogenase (quinone), mitochondrial (Plasmodium falciparum (isolate 3D7)) (UniProt Q08210); assay: inhibition of P. falciparum DHODH – biochemical, C-terminal His tag, absorbance 600 nm, primary screen (AID 1175); settings: PfDHODH enzyme, DCIP absorbance 600 nm; higher = more signal, called active from +8 up or from −8 down;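 further: recombinant parasite enzyme with a five histidine tag at its C terminus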
# Chain of Dihydroorotate dehydrogenase (quinone), mitochondrial (Plasmodium falciparum (isolate 3D7)) (Q08210 whole entry, looked up): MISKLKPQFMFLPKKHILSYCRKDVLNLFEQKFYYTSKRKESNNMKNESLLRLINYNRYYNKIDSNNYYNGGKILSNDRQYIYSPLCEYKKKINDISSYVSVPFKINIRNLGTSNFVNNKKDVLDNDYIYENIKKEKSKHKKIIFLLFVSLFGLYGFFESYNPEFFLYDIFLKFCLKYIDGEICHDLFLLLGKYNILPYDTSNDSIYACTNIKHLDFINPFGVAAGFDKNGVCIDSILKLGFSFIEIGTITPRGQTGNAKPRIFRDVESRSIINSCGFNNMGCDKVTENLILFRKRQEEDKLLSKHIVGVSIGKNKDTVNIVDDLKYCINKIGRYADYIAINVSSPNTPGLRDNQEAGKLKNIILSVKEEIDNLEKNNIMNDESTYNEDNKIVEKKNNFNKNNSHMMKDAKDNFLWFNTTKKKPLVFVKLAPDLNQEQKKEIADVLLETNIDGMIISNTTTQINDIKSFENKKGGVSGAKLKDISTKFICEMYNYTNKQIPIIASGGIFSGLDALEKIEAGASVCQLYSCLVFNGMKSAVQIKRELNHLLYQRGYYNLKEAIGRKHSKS
# [5] = inhibition of PAO1 biofilm formation – strain PAO1, LB-PBS medium, absorbance 600 nm, primary screen (AID 1176); settings: P. aeruginosa PAO1 growth/biofilm, A600, 12 h; higher = more signal
# [6] = growth modulation of vineyard yeast isolate – strain RM11-1a, OD600, basal, 24 h, primary screen (AID 1177);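 further: cultures grown under basal conditions with no added stressor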; settings: S. cerevisiae RM11-1a growth, OD600, 24 h; higher = more signal, called active from +8 up or from −8 down
# [7] = growth of efflux-deficient E. coli DRC39 – strain DRC39, OD650, 24 h, E. coli filamentation inducers, primary screen (AID 1178);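 further: growth measured as culture turbidity by optical density at 650 nm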; settings: E. coli DRC39 acrAB, higher = more signal, called active from +8 up or from −8 down
# [8] = growth of efflux-deficient E. coli DRC39 – strain DRC39, OD650, 48 h, E. coli filamentation inducers, primary screen (AID 1179);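 further: screen aims at cell division blockers that make cells filament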; settings: E. coli DRC39 delta-acrAB growth, higher = more signal, called active from +8 up or from −8 down
# [9] = viability profiling in RPMI8226 myeloma cells – cell-based, resazurin fluorescence, basal, 24 h, PK04 Diversity Set, profiling panel (AID 1180); settings: higher = more signal;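 further: RPMI8826 multiple myeloma cell line at 5000 cells per well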
# [10] = biological target: E3 ubiquitin-protein ligase XIAP (Homo sapiens) (UniProt P98170); assay: small molecules binding XIAP protein – biophysical, small-molecule microarray, fluorescence 635 nm, primary screen (AID 1181); settings: higher = more signal;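 further: score merges 667 nm emission and signal to noise over triplicate slides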
# Chain of E3 ubiquitin-protein ligase XIAP (Homo sapiens) (P98170 whole entry, looked up, the tested form may be a part): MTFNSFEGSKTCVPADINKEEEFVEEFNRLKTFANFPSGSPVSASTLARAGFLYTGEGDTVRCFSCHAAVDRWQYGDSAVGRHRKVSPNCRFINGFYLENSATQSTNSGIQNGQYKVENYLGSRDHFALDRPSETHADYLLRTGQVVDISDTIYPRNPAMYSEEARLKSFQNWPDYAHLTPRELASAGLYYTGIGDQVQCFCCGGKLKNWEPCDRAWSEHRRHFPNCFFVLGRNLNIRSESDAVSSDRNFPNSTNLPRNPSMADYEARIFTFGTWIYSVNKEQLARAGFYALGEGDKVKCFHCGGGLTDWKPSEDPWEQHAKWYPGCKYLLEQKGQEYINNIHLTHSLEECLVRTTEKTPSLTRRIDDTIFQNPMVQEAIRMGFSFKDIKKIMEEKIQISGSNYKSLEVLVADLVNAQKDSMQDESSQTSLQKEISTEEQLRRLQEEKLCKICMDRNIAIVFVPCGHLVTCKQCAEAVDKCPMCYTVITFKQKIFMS
# [11] = tested on: XIP peptide (Xip251-270) binding; assay: XIP fragment 251-270 binding compounds – biochemical, small-molecule microarray, fluorescence 635/667 nm, 0.1 µg/mL protein, primary screen (AID 1182); settings: fluorescent protein binding, 635 nm, higher = more signal, called active from +8 up or from −8 down
# XIP peptide (Xip251-270) = assay: compounds binding XIP fragment 251-270 – biochemical, small-molecule microarray, fluorescence 635/667 nm, 0.5 µg/mL protein, primary screen (AID 1183); settings: fluorescence 635 nm, higher = more signal
# [12] = blood-stage malaria parasite viability loss – strain 3D7, DAPI fluorescence, 100 nL, primary screen (AID 1184);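 further: parasites grown inside human red blood cells in medium with human serum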; settings: P. falciparum 3D7 growth, 3 d, higher = more signal
# [13] = biological target: Homeobox protein Hox-A13 (Mus musculus) (UniProt Q62424); assay: disruptors of Hoxa13 oligonucleotide interaction – biochemical, fluorescence polarization, labeled oligonucleotide, primary screen (AID 1185); settings: Hoxa13:DNA binding, 15 min, higher = more signal, called active from +8 up or from −8 down
# Chain of Homeobox protein Hox-A13 (Mus musculus) (Q62424 whole entry, looked up): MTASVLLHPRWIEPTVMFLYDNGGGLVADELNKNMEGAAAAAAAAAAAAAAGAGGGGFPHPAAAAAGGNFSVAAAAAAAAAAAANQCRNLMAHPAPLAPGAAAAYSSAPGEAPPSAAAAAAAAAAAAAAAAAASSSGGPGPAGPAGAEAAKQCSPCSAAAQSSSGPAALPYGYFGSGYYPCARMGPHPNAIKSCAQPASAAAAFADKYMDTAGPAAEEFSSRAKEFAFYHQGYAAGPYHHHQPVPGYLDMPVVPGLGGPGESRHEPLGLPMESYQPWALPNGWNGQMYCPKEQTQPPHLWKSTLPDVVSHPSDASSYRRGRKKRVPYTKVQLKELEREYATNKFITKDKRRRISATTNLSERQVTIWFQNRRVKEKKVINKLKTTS
# [14] = blockers of DNA damage checkpoint Chk1 activation – imaging, HeLa, hydroxyurea, phospho-Chk1 antibody, percent positive cells, primary screen (AID 1186); settings: hydroxyurea-induced phospho-Chk1 immunofluorescence imaging, higher = more signal
# [15] = blockers of DNA damage checkpoint Chk1 activation – imaging, HeLa, hydroxyurea, phospho-Chk1 nuclear intensity, primary screen (AID 1187); settings: hydroxyurea-induced phospho-Chk1 immunofluorescence imaging, higher = more signal
SMILES,z-score [1],z-score [2],z-score [3],composite z-score [4],z-score [5],z-score [6],z-score [7],z-score [8],z-score [9],composite z-score [10],composite z-score [11],composite z-score (XIP peptide (Xip251-270)),z-score [12],z-score [13],z-score [14],z-score [15]
CC(=CC1CCCCC1)[C@@H](NC(=O)c1cccnc1)c1ccc(-c2ccccc2)cc1,0.41,2.33 (inactive),0.382 (inactive),-0.22 (inactive),1.93 (inactive),2.69 (inactive),-0.906 (inactive),-0.871 (inactive),-1.22,-0.0095,-0.486 (inactive),-0.434,-0.412,-0.427 (inactive),1.6 (inactive),-0.72 (inactive)
Cc1ccc(S[C@]2(C(=O)O)CC(=O)N(C(C)C)[C@@H]2c2ccc(CO)cc2)cc1,0.0469,-1.45 (inactive),0.359 (inactive),-0.896 (inactive),1.02 (inactive),-1.33 (inactive),1.44 (inactive),1.93 (inactive),0.376,-0.0962,0.402 (inactive),0.216,0.252,-0.292 (inactive),-0.696 (inactive),-0.558 (inactive)
O=C1C2C=CC(C(O)c3cc(C(F)(F)F)cc(C(F)(F)F)c3)N(Nc3ccccc3)C2C(=O)N1c1ccccc1 (stereo not given),-0.621,-3.15 (inactive),-1.87 (inactive),0.399 (inactive),1.41 (inactive),0.596 (inactive),-0.921 (inactive),-0.284 (inactive),-2.49,0.0191,0.926 (inactive),0.197,0.0018,-2.82 (inactive),0.0811 (inactive),-0.017 (inactive)
C=C(/C(=C/C[C@H](OC(=O)c1ccncc1)c1ccc(OCCO)cc1)c1cc(C(=O)OC)ccc1OC)C(C)C,0.438,-1.44 (inactive),-0.0968 (inactive),-1.88 (inactive),-0.681 (inactive),-0.517 (inactive),-0.427 (inactive),-0.579 (inactive),-0.0979,-0.0095,0.249 (inactive),0.505,-2.87,-3.23 (inactive),-0.962 (inactive),-0.621 (inactive)
NC(=O)[C@@H]1[C@H]2C(=O)O[C@H](c3ccccc3)[C@H](c3ccccc3)N2[C@H](c2ccc(OCCO)cc2)[C@@]12C(=O)Nc1ccc(C#CC3=CCCCC3)cc12,-1.67,0.193 (inactive),-7.44 (inactive),0.207 (inactive),1.82 (inactive),0.657 (inactive),-0.0159 (inactive),-0.668 (inactive),-6.82,0.543,0.124 (inactive),0.581,-0.962,1.05 (inactive),-0.0315 (inactive),0.0692 (inactive)
C=CCC(OC(C)=O)[C@@H]1[C@@H](N(Cc2cc3ccccc3o2)C(=O)Cc2ccc(OC)cc2)c2cc(OCCCO)ccc2N1C(=O)c1ccc2ccccc2c1 (stereo not given in full),-1.5,-0.256 (inactive),-0.0928 (inactive),0.164 (inactive),-0.227 (inactive),-0.226 (inactive),-0.629 (inactive),-1.05 (inactive),-0.516,0.0374,0.0999 (inactive),0.167,-2.47,-1.6 (inactive),0.556 (inactive),0.877 (inactive)
O=C(CS)NCCCCCNC(=O)[C@@H]1C[C@@H]2C(=O)NCC(=O)N2[C@@H]1c1ccc(O)cc1,-0.701,0.272 (inactive),-1.06 (inactive),0.424 (inactive),1.5 (inactive),-0.0231 (inactive),-0.401 (inactive),-1.04 (inactive),-0.492,-0.0536,0.366 (inactive),0.352,-1.16,-1.43 (inactive),0.258 (inactive),0.425 (inactive)
O=C1C2C=CC(C(O)C=Cc3ccc([N+](=O)[O-])cc3)N(n3cnnc3)C2C(=O)N1Cc1ccccc1 (stereo not given),0.178,-0.586 (inactive),-0.519 (inactive),0.607 (inactive),0.601 (inactive),-0.155 (inactive),-0.866 (inactive),-0.721 (inactive),-0.647,-0.236,1.01 (inactive),0.856,-0.0257,-3.97 (inactive),-0.253 (inactive),-0.32 (inactive)
O=C(NCCN1CCOCC1)[C@@H]1c2ccccc2C(=O)N(Cc2cc(C(F)(F)F)cc(C(F)(F)F)c2)[C@H]1c1ccc(CO)cc1,-0.731,0.164 (inactive),0.0896 (inactive),0.434 (inactive),0.224 (inactive),0.842 (inactive),1.06 (inactive),0.321 (inactive),0.0838,-0.242,0.532 (inactive),0.304,-1.27,-4 (inactive),-0.24 (inactive),-0.268 (inactive)
Cc1ccc(S[C@]2(C(=O)NCC(C)C)CC(=O)N(Cc3cc(C(F)(F)F)cc(C(F)(F)F)c3)[C@@H]2c2ccc(CO)cc2)cc1,-0.0834,-0.58 (inactive),-0.656 (inactive),-0.099 (inactive),0.559 (inactive),-0.622 (inactive),-0.995 (inactive),-0.882 (inactive),-0.321,-0.142,-0.0537 (inactive),0.0501,-0.309,-2.19 (inactive),-0.0406 (inactive),-0.284 (inactive)
